# Assay results reported in PubChem BioAssay.
# Calls of active or inactive are those of the source.
# What was measured:
# Albumin (Bos taurus) = Albumin (Bos taurus) (UniProt P02769); experiment: compounds binding labelled BSA control protein – biochemical, small-molecule microarray, Alexa647 label, 635/667 nm fluorescence, artefact control for SMM control protein annotation, profiling panel (AID 1118); settings: BSA-A647 binding, fluorescence 635 nm, higher = more signal;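 further: score merges 667 nm emission intensity and signal-to-noise per printed compound spot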
# [1] = probe aXIP binding to arrayed compounds – biochemical, NeuroSMM set, 635/667 nm fluorescence, primary screen (AID 1119); settings: small-molecule microarray, higher = more signal, called active from +8 up or from −8 down;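 further: probe is the protein aXip251-270 applied at 1 µg/mL to compound-printed slides; binding of probe to printed compounds measured as 667 nm fluorescence plus signal to noise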
# [2] = probe aNOTCH3 binding on compound microarray – biochemical, small-molecule microarray, 635/667 nm fluorescence, primary screen (AID 1120); settings: higher = more signal;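 further: probe is a biotin-tagged antibody raised against NOTCH3 rather than NOTCH3 protein; score merges spot fluorescence near 667 nm with spot signal to noise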
# [3] = probe aNOTCH2 binding on compound microarray – biochemical, small-molecule microarray, 635/667 nm fluorescence, primary screen (AID 1121); settings: higher = more signal;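 further: score merges feature fluorescence read at 667 nm with its signal to noise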
# [4] = biological target: Carbonic anhydrase 2 (Homo sapiens) (UniProt P00918); experiment: compounds binding carbonic anhydrase 2 – biochemical, small-molecule microarray, Alexa647-labelled CAII, profiling panel (AID 1122); settings: CAII-A647 binding fluorescence, higher = more signal
# [5] = COS7 lysate on small-molecule microarray, probe aHis, 635 nm (AID 1123); settings: COS7 cell lysate, fluorescence, higher = more signal;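 further: z-score combines 667nm fluorescence intensity with signal-to-noise per printed compound spot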
# [6] = probe aLAP1 signal on lysate-treated microarray – cell lysate, small-molecule microarray, COS7 lysate, primary screen (AID 1124); settings: probe aLAP1, fluorescence, higher = more signal;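 further: lysate comes from COS7 cells expressing LAP1 and is applied at 0.3 µg/mL; score merges spot fluorescence near 667 nm with signal-to-noise over triplicate slides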
# Sam68 (KHDRBS1) = experiment: compounds binding KHDRBS1 protein – biochemical, small-molecule microarray, 635 nm fluorescence, primary screen (AID 1125); settings: higher = more signal;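 further: score merges 667 nm channel intensity with signal to noise over triplicate slides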
# [7] = system: Chordin-like protein 2 (CHRDL2); experiment: compounds binding chordin-like 2 – biochemical, small-molecule microarray, 635 nm fluorescence, primary screen (AID 1126); settings: fluorescence 635 nm, higher = more signal;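 further: printed compound slides probed with Chrdl2 protein at 4 µg/mL for 1 h at 4 C; score merges 667 nm emission intensity with signal to noise over three replicate slides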
# [8] = biological target: Concanavalin-A (Canavalia ensiformis) (UniProt P02866); experiment: compounds binding concanavalin A lectin – biochemical, small-molecule microarray, Alexa647 label, 635 nm, artefact control for SMM control protein annotation, primary screen (AID 1127); settings: ConA-A647 binding fluorescence, higher = more signal;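 further: z combines 667 nm emission intensity with signal-to-noise across three replicate slides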
# [9] = compounds binding Alexa647 anti-His antibody – biochemical, small-molecule microarray, 635 nm fluorescence, artefact control for SMM control protein annotation, primary screen (AID 1128); settings: higher = more signal;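 further: score merges feature fluorescence with signal-to-noise for each printed compound spot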
# [10] = system: Human papillomavirus type 1a E7 protein (residues 1-88); experiment: HPV1a E7 small-molecule binders, primary screen, biochemical, small-molecule microarray, residues 1-88, 635 nm (AID 1129); settings: small-molecule microarray binding, fluorescence 635 nm; higher = more signal
# [11] = biological target: Focal adhesion kinase 1 (Homo sapiens) (UniProt Q05397); experiment: PTK2 protein binding on printed compound slides – biochemical, small-molecule microarray, 635/667 nm fluorescence, BSA, DTT, primary screen (AID 1130); settings: 635 nm fluorescence, higher = more signal;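 further: composite of spot emission at 667 nm and signal to noise over triplicate slides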
# [12] = system: Fibrinogen (Alexa647-labelled); experiment: Alexa647-fibrinogen binding to printed small molecules – biochemical, small-molecule microarray, 635/667 nm fluorescence, artefact control for SMM control-protein annotation, profiling panel (AID 1131); settings: fibrinogen-A647 binding fluorescence, higher = more signal;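 further: z-score merges 667 nm fluorescence with per-spot signal-to-noise over triplicate slides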
# [13] = biological target: Follistatin (Homo sapiens) (UniProt P19883); experiment: FST protein binding to printed compounds – biochemical, small-molecule microarray, 635/667 nm fluorescence, primary screen (AID 1132); settings: 635 nm fluorescence, higher = more signal
# [14] = biological target: Fibroblast growth factor 2 (Homo sapiens) (UniProt P09038); experiment: basic fibroblast growth factor binding to printed compounds – biochemical, small-molecule microarray, 635/667 nm fluorescence, primary screen (AID 1133); settings: FGF2, fluorescence 635/667, higher = more signal
# [15] = JC-1 mitochondrial potential readout, lung cancer cells – cell-based, A549, JC-1 fluorescence, basal, 24 h, 100 nL, profiling panel (AID 1138); settings: higher = more signal;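 further: A549 lung adenocarcinoma cells under basal conditions with no added stimulus; test concentration not given here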
# Lefty1 = Lefty1 protein binding to printed compounds – biochemical, small-molecule microarray, 635/667 nm fluorescence, primary screen (AID 1139); settings: fluorescence 635/667, higher = more signal
# [16] = system: wheat germ agglutinin (Triticum aestivum), Alexa647-labelled; experiment: Alexa647-WGA lectin binding to printed small molecules – biochemical, small-molecule microarray, 635/667 nm fluorescence, artefact control for SMM control-protein annotation, profiling panel (AID 1140); settings: WGA-A647 binding, 635 nm fluorescence, higher = more signal;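 further: score merges 667 nm feature emission with signal to noise over triplicate slides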
# [17] = biological target: Luciferin 4-monooxygenase (Photinus pyralis) (UniProt P08659); experiment: inhibition of purified Photinus pyralis luciferase – biochemical, luminescence, purified enzyme, 2006 set, primary screen (AID 1141); settings: purified firefly luciferase, SteadyGlo luminescence, 30 min; higher = more signal, called active from +8 up or from −8 down;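 further: cell-free assay with purified firefly luciferase at 100 ng per well in PBS; test concentration not given here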
# Luciferin 4-monooxygenase (Photinus pyralis), sequence (P08659 whole entry, looked up): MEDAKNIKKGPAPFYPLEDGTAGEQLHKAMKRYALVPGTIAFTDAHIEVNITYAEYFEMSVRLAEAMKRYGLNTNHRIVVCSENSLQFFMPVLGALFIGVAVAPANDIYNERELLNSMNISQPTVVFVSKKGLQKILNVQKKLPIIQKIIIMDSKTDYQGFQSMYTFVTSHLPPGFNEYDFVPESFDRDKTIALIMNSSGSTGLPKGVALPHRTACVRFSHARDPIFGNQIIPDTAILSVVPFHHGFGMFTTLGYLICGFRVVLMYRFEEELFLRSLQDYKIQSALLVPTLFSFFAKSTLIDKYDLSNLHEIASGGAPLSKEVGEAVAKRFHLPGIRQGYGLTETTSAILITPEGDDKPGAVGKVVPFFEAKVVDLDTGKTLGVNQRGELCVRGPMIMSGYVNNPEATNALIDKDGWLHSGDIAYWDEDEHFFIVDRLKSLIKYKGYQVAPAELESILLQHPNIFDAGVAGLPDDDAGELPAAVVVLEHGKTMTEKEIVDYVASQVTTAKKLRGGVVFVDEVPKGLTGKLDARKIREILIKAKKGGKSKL
# Concanavalin-A (Canavalia ensiformis), sequence (P02866 whole entry, looked up): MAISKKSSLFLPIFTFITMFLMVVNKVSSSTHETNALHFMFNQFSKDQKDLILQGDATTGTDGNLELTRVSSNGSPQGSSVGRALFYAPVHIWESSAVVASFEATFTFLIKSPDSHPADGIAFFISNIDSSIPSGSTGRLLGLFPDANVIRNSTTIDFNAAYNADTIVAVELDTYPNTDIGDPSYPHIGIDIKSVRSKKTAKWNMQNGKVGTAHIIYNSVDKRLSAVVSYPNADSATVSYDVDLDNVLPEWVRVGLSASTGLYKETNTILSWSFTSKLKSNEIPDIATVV
# Fibroblast growth factor 2 (Homo sapiens), sequence (P09038 whole entry, looked up): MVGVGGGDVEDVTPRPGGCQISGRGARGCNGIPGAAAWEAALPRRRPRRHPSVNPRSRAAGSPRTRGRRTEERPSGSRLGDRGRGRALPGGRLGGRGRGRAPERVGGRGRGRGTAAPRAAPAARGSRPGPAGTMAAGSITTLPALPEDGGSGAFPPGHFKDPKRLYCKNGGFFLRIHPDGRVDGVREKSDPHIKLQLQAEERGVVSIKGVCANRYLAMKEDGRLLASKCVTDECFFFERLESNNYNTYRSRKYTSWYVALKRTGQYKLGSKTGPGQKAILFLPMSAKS
# Focal adhesion kinase 1 (Homo sapiens), sequence (Q05397 whole entry, looked up): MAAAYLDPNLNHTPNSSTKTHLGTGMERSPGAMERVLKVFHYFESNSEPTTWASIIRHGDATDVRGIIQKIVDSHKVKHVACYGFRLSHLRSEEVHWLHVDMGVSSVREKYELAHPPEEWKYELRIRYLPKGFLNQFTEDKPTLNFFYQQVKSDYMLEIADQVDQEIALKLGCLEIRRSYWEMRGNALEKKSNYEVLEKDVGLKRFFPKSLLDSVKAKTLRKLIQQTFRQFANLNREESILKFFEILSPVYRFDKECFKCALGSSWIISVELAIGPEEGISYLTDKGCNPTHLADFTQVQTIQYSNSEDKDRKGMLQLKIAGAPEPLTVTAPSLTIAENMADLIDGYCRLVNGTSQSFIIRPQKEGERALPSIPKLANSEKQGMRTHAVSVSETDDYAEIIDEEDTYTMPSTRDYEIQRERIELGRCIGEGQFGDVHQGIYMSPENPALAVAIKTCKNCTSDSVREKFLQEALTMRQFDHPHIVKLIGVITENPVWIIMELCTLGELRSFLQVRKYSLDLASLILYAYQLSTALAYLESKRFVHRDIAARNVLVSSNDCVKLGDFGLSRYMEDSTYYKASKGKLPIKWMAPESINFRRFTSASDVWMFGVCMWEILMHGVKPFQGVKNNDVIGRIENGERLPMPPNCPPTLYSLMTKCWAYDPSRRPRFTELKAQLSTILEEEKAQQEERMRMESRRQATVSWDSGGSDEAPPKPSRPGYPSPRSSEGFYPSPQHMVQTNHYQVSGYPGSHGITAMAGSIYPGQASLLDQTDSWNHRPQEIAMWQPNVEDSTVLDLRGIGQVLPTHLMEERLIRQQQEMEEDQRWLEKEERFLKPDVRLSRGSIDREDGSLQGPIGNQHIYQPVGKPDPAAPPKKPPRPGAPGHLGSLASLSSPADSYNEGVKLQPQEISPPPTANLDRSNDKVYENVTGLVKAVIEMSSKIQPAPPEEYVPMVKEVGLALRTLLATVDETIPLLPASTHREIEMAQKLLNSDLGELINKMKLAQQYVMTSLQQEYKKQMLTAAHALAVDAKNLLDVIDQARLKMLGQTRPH
# Follistatin (Homo sapiens), sequence (P19883 whole entry, looked up): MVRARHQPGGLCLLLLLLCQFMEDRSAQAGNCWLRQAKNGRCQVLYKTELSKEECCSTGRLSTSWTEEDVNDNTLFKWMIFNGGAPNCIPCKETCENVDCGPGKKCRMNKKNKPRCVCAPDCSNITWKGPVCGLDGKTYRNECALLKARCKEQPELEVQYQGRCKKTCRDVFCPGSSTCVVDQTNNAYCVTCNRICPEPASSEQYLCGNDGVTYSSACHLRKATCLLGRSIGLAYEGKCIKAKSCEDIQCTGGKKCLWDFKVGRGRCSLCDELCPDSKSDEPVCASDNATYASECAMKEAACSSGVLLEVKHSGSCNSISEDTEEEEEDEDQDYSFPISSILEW
# Albumin (Bos taurus), sequence (P02769 whole entry, looked up): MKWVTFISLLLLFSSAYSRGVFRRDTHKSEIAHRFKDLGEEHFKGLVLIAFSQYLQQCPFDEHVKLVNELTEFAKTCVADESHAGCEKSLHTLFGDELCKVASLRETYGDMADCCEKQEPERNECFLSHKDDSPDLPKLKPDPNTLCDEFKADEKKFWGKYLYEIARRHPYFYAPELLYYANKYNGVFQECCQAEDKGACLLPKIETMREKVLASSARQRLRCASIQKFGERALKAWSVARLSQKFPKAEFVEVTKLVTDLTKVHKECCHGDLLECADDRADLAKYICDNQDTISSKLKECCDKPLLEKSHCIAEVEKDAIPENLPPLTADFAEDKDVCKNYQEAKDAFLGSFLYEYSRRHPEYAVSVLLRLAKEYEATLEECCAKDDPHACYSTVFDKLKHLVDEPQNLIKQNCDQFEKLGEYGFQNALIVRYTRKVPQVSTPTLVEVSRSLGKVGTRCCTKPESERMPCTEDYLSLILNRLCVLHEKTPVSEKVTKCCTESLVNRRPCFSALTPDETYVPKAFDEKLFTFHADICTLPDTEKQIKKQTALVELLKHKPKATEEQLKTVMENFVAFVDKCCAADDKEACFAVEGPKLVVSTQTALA
Compound,composite z-score (Albumin (Bos taurus)),composite Z-score [1],composite z-score [2],composite z-score [3],composite z-score [4],composite z-score [5],composite z-score [6],composite z-score (Sam68 (KHDRBS1)),composite z-score [7],composite z-score [8],composite z-score [9],composite z-score [10],composite z-score [11],composite z-score [12],composite z-score [13],composite z-score [14],z-score [15],composite z-score (Lefty1),composite z-score [16],z-score [17]
CN1C(=O)C2C=CC(C(O)C3CC=CCC3)N(N(c3ccccc3)c3ccccc3)C2C1=O (stereo not given),-0.197,0.0007 (inactive),0.0715,0.19,-0.287,-0.202,0.52,-1.25,0.774,-0.372,0.118,-1.42,0.102,0.0963,0.988,-0.179,0.43,0.449,0.259,0.529 (inactive)
Cc1ccc(N2C(=O)c3ccccc3[C@@H](C(=O)NC3CC3)[C@@H]2c2ccc(CO)cc2)nc1,-0.301,-0.648 (inactive),-0.481,-0.165,0.677,-0.663,0.653,-2.27,-1.97,-0.616,0.442,-0.372,-1.29,-3.9,-0.71,0.392,-0.487,-1.79,-0.0414,0.309 (inactive)
COc1ccc([Si](C)(C)[C@H]2[C@H](CCO)O[C@@]3(C(=O)N(Cc4ccc(N(C=O)c5ccccc5)cc4)c4ccccc43)[C@@H]2C)cc1,0.598,-0.12 (inactive),-0.127,-0.164,-0.0062,0.407,-0.33,-0.852,-0.957,0.538,0.841,0.179,0.114,-0.568,0.191,-0.408,0.357,0.151,0.655,0.221 (inactive)
CCOC(=O)C[C@H]1[C@H](OC(=O)c2cc3ccccc3oc2=O)[C@@H](NC(=O)c2ccccc2)c2cc(OCCCO)ccc2N1C(=O)c1ccc2ccccc2n1,-0.117,0.315 (inactive),0.0496,0.655,0.515,0.922,0.0418,0.845,0.651,0.821,0.255,0.625,-0.148,0.586,1.19,0.563,-0.339,0.87,0.345,0.409 (inactive)
Cc1ccc(S[C@]2(C(=O)NCCCN(C)C)CC(=O)N(Cc3ccccc3C(F)(F)F)[C@@H]2c2ccc(CO)cc2)cc1,0.54,-0.676 (inactive),-0.0639,-0.0013,0.211,0.0645,-0.41,0.0809,-0.327,-1.48,-1.09,-0.935,-0.157,0.109,-0.85,-0.45,0.566,-0.853,0.427,-0.903 (inactive)
C=C(COC)/C(=C/C[C@@H](OC(=O)c1ccncc1)c1ccc(CO)o1)c1cc(C(=O)OC)ccc1OC,0.0436,-0.0882 (inactive),0.0979,-0.104,0.482,0.641,1.46,1.31,1.1,1.14,0.68,1.24,0.987,0.933,1.46,1.92,0.526,1.64,0.707,-1.83 (inactive)
Oc1ccc2cc[n+](Cc3sc4ccccc4c3Cl)cc2c1,-0.49,0.598 (inactive),0.0854,-0.0694,0.888,2.88,1.07,-0.702,0.617,0.376,-0.146,-0.537,0.703,-0.462,1.33,0.567,-0.832,0.506,1.14,-0.226 (inactive)
O=C(NCCN1CCOCC1)[C@@H]1c2ccccc2C(=O)N(C2CCCCC2)[C@H]1c1ccc(CO)cc1,0.349,-0.118 (inactive),-0.154,-0.147,0.625,1.29,-0.0871,0.68,-1.08,0.31,0.166,0.0657,-0.0962,0.74,0.0603,-0.59,2.27,-0.0981,-0.403,-0.293 (inactive)
COC(=O)[C@@]1(Cc2ccc(F)cc2)[C@H]2c3cc(C(=O)N4CCCC4)n(Cc4ccc(S(C)(=O)=O)cc4)c3C[C@H]2CN1C(=O)c1ccccc1,1.08,1 (inactive),0.827,0.365,0.718,3.34,1.21,0.995,-0.26,1.05,1.9,1.24,0.566,0.773,0.751,0.264,0.427,-0.0071,0.616,1.18 (inactive)
CN(C)CCCCCCNC(=O)[C@H]1C[C@H]2C(=O)N3CCC[C@H]3C(=O)N2[C@H]1c1ccc(O)cc1,-0.584,0.233 (inactive),0.377,-0.0438,0.561,2.04,0.81,1.34,1.43,1.22,2.74,1.24,1.03,0.678,1.34,1.48,-0.727,1.39,0.622,-0.171 (inactive)
CC(C)C(=C=CC[C@@H](O)c1ccc(OCCO)cc1)C[C@@H](O)COCc1ccccc1,0.531,-0.114 (inactive),0.0744,-0.105,0.624,0.924,0.664,1.19,0.325,-0.625,-0.547,0.948,0.0144,0.602,1.36,1.46,0.922,1.58,0.225,-1.3 (inactive)
